Assay outcomes as filed in PubChem BioAssay.
A selection: hits, their analogues and other compounds. The true share with any hit is near 8.7%.
Sfp PPTase inh – blocks B. subtilis Sfp PPTase activity. Q9F4F7. Potency, µM, for inactives: largest response in the series, negative = inhibition, hits mostly inhibitors. 310,000 compounds, 3.5% hits. Biochemical Sfp PPTase activity, qHTS;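 also: the enzyme is Sfp with the accession as filed and its product quenches rhodamine fluorescence; potency is read from the fitted curve at half-maximal effect; 0% = enzyme reaction without inhibitor and -100% = no enzyme wells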
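Buffer: 50 mM Hepes-Na pH 7.6, 10 mM MgCl2, 0.01% Nonidet P-40, 0.01% BSA. Enzyme 15 nM, pre-exposed to compound 15 min; substrates then added and fluorescence change tracked over 30 min.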
BAZ2B inh – inhibitors of human BAZ2B bromodomain; AlphaScreen BAZ2B-H3K14Ac peptide displacement; Potency, µM (titrated, usually from 114 µM), for the others: at the highest dose activity change, negative = inhibition, usual class: inhibitors; 360,000 compounds, 4.4% hits; AID 504333; also: potency is read from the fitted curve at half-maximal effect; % is scaled to controls: 0 for no effect and ±100 for the full control effect; nearly all actives have a fitted effect of over 60% in size
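BAZ2B (50 nM) with biotin-H3(5-23)K14Ac peptide (50 nM) in PBS pH 7.4, 0.01% Tween-20, preformed 30 min, then compound 30 min at room temperature; top concentration 110uM. AlphaScreen streptavidin donor/nickel chelate acceptor beads (10 ug/mL final), 20 min dark, signal read.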
HP1b chromo inh – blocks HP1-beta chromodomain binding to methylated histone tails; Potency, µM (highest dose often 114 µM), inactives show at the highest dose activity change, negative = inhibition, usual class: inhibitors; AlphaScreen HP1-beta / biotin-H3K9me3 peptide binding; 390,000 compounds, 0.56% hits; also: potency is read from the fitted curve at half-maximal effect; nearly all actives have a fitted effect of over 70% in size
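HP1-beta protein (50 nM final) preincubated 30 min at room temperature with biotinylated H3(1-18)K9me3 peptide (50 nM) in PBS pH 7.4, 0.01% Tween-20, then compound added for 30 min. AlphaScreen streptavidin donor/nickel chelate acceptor beads (10 ug/mL final), 30 min dark, luminescence read.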
ALOX12 inh – blocks human arachidonate 12S-lipoxygenase; AID 1671190; purified 12hLO, xylenol orange hydroperoxide absorbance; Potency, µM (doses to about 108 µM), inactives show at the highest dose activity change, negative = inhibition, usual class: inhibitors; 580,000 compounds, 1.1% hits; also: potency is read from the fitted curve at half-maximal effect; % is scaled to controls: 0 for no effect and ±100 for the full control effect
Target sequence (P18054 whole entry, looked up): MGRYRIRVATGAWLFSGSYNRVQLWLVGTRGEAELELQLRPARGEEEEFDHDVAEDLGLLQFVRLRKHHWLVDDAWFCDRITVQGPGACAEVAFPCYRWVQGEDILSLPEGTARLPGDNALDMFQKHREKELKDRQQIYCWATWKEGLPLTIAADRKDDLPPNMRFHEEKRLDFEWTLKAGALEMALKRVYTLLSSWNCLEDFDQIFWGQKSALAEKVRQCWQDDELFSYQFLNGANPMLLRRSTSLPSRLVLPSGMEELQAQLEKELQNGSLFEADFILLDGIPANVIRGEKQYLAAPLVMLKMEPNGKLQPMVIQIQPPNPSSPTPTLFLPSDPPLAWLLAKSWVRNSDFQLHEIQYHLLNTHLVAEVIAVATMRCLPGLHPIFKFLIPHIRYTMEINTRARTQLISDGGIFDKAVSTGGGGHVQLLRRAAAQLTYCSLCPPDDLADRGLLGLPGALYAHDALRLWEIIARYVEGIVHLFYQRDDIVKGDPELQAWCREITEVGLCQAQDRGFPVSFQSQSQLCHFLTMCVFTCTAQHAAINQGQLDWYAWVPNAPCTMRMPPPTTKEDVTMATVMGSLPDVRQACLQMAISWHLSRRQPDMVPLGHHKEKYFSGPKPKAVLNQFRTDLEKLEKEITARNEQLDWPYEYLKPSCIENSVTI
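Purified human 12hLO at 150 nM in 25 mM Hepes, 0.01% Triton X-100, pH 7.0, preincubated 15 min at room temperature with compound. Reaction started with 40 uM arachidonic acid, 30 min at room temperature. Hydroperoxide measured by Fe-xylenol orange, 573/405 nm absorbance ratio.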
G9a inh-1 – G9a (human) methyltransferase inhibition; Q96KQ7; G9a H3K9 monomethylation, AlphaScreen, 2 h; Potency, µM (series often up to 102 µM), without a hit: at the highest dose activity, negative = inhibition, actives largely listed as inhibitors; 350,000 compounds, 8.8% hits; also: potency is read from the fitted curve at half-maximal effect; % is scaled to controls: 0 for no effect and ±100 for the full control effect; nearly all actives have a fitted effect of over 75% in size
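Methyltransferase reactions run at room temperature for 2 h (20 nM enzyme, 500 nM biotin-H3K9 peptide, 20 uM SAM) after a 15 min compound preincubation; product detected by AlphaScreen beads and anti-H3K9me1 antibody.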
JMJD2A Tudor – JMJD2A Tudor domain (human) inhibition; O75164; AlphaScreen JMJD2A-Tudor / H3K4me3 peptide binding; Potency, µM (titrated, usually from 114 µM), without a hit: top-dose activity change, negative = inhibition, hits mostly inhibitors; 390,000 compounds, 4.4% hits; AID 504339; also: potency is read from the fitted curve at half-maximal effect; % is scaled to controls: 0 for no effect and ±100 for the full control effect; nearly all actives have a fitted effect of over 50% in size
12-hLO 8HQ R1 – blocks human 12-lipoxygenase product formation in cuvette. purified 12-hLO, cuvette UV 234 nm product formation. shares compounds with BAZ2B inh. Potency, µM, most hits filed as inhibitors. AID 2163. 35 compounds, 60% hits;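 active = compounds that slowed 12-hLO product formation enough to yield a measured IC50 potency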
JMJD2E inh-1 – blocks human JMJD2E demethylase activity. 130 compounds, 89% hits. JMJD2E demethylase, FDH-coupled NADH fluorescence. Potency, µM (titrated, usually from 57 µM), inactives show at the highest dose activity, negative = inhibition, actives largely listed as inhibitors. shares compounds with BAZ2B inh
JMJD2E inh-2 – JMJD2E (human) demethylase inhibition, confirmation. Potency, µM (top dose mostly 56.8 µM), for the others: top-dose activity change, negative = inhibition, most hits filed as inhibitors. shares compounds with JMJD2A Tudor. Recombinant JMJD2E, FDH-coupled NADH fluorescence (FDH is formaldehyde dehydrogenase). AID 2677. 140 compounds, 93% hits
FDH inh – counter-screen for JMJD2E inhibitors: Pseudomonas putida formaldehyde dehydrogenase | AID 2680 | Potency, µM (titrated, usually from 56.7 µM), for inactives: top-dose activity, negative = inhibition, hits mostly inhibitors | 140 compounds, 10% hits | FDH enzyme assay, NADH fluorescence kinetic | shares compounds with JMJD2A Tudor
JMJD2E MS inh – blocks demethylation by human JMJD2E in a MALDI-TOF-MS assay; shares compounds with JMJD2A Tudor; recombinant JMJD2E demethylation, MALDI-TOF-MS; Potency, µM, most hits filed as inhibitors; 45 compounds, 90% hits;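 active = compounds whose IC50 for blocking JMJD2E demethylation is below 100 µM; inconclusive = dose dependent effect but IC50 above 100 µM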
G9a inh-2 – confirmation of human histone methyltransferase G9a inhibitors; G9a H3K9 monomethylation, AlphaScreen, 2 h; Potency, µM, actives largely listed as inhibitors; AID 588344; shares compounds with JMJD2A Tudor; 370 compounds, 89% hits; also: potency is read from the fitted curve at half-maximal effect; nearly all actives have a fitted effect of over 65% in size
RGS4 inh – inhibits human RGS4, hit validation; shares compounds with JMJD2A Tudor; RGS4 GAP activity, Transcreener GDP fluorescence polarization; Potency, µM, hits mostly inhibitors; 25 compounds, 80% hits
Numbers without * were called inactive; i = inactive; ? = inconclusive; . = no result shown; [ ] = dose if it differs, or a comment. Unless noted, calls follow the shape of the dose curve; as a rule, active = well fitted curve in the direction sought with a large enough effect; inconclusive = small, poorly fitted or top-dose-only effect, or another doubt; inactive = no such curve, though single readings can be large; an effect the other way counts as inactive or inconclusive.

SMILES	Sfp PPTase inh	BAZ2B inh	HP1b chromo inh	ALOX12 inh	G9a inh-1	JMJD2A Tudor	JMJD2E inh-1	JMJD2E inh-2	FDH inh	others
COc1ccc(-n2nc3n(c2=O)CCN([S+](=O)([O-])c2cccc(OC)c2)C3)cc1	.	.	.	4%[6.33 µM]	.	.	.	.	.
CN1CCN(C(=S)C(=O)NCc2ccccc2)CC1	5%	-9%	18%	0%	6%	-21%	.	.	.
CCCCC(=O)NC(NC(=O)CCCC)c1ccc(Cl)cc1	.	.	.	-27%	.	.	.	.	.
COc1ccc(C(CNC(=O)CN2CCN(C(C)=O)CC2)c2c[nH]c3ccccc23)cc1 (stereo not drawn)	.	.	.	39%	.	.	.	.	.
Oc1ccc(CNc2cccc(F)c2)c2cccnc12	.	.	.	.	.	56µM*	1.1µM*	1.1µM*	-9%	JMJD2E MS inh=14*
O=S(=O)(c1ccc(O)c2ncccc12)N1CCCCC1	.	.	.	.	.	.	18µM*	18µM*	-36%
CCOC(=O)C1CCN(C(=O)Cc2cccc3ccccc23)CC1	3%	12%	24%	?	?	2%	.	.	.	G9a inh-2=18*
CCN(CC)CCC(=O)N1c2ccccc2Sc2ccc(Cl)cc21	8%	3%	38%	?	-39%[12.7 µM]	-11%	.	.	.
Cc1cccc(OCCCC(=O)Nc2ccc(N(C)C)cc2)c1	0%	?	-15%	-21%	1.8µM*	?	.	.	.	G9a inh-2=0.89*
CCC(=O)NC(c1ccc(C)cc1)c1ccc2cccnc2c1O (stereo not drawn)	18%	22µM*	51%	-4%	20%	79µM*	13µM*	13µM*	-18%	12-hLO 8HQ R1=i
CC(C)NC(=O)/C(C#N)=C\c1ccc(N(C)C)o1	0%	-30%	21%	?	?	-13%	.	.	.
CCC(=O)NC(c1ccc(C)cc1)c1cc([N+](=O)[O-])c2cccnc2c1O (stereo not drawn)	?	4µM*	-16%	11µM*	?	22µM*	13µM*	13µM*	-27%	12-hLO 8HQ R1=2.3µM*
O=C(CSc1cccc2cccnc12)N1CCCC1	?	9%	?	-13%	?	?	.	32µM*	11µM*
COc1ccccc1NC(=O)Cc1cnc(-n2cccc2)s1	.	.	.	13%	.	.	.	.	.
Cc1ccc(C(C)(C)C)cc1S(=O)(=O)N1CCC(C(=O)N2CCN(c3ccc(O)cc3)CC2)CC1	.	10%	?	?	0.79µM*	-35%	.	.	.	G9a inh-2=1.4*
Cc1ccc(OCC(=O)N[C@@H]2CCOC[C@H]2Oc2cccc(F)c2)cc1C	.	.	.	16%	.	.	.	.	.
COc1cc2c(NC3CCN(C)CC3)nc(N3CCCN(C)CC3)nc2cc1OCCCCCN	.	.	.	.	.	.	.	.	.	RGS4 inh=?
O=S(=O)(Nc1ccccc1)c1ccc(O)c2ncccc12	.	.	.	.	.	.	9.1µM*	9.1µM*	-27%
O=S(=O)(Nc1ccccc1F)c1ccc(O)c2ncccc12	.	.	.	.	.	.	29µM*	13µM*	-36%
COCCCn1c(-c2cccc(Cl)c2)nc2c1c(=O)[nH]c(=O)n2Cc1ccccc1	0%	-4%	17%	-26%	10%	-8%	.	.	.
Cc1cccc(OCc2nnc(SCC(=O)Nc3cccc(C(=O)N4CCOCC4)c3)o2)c1C	-6%	-21%	12%	?	2µM*	-9%	.	.	.	G9a inh-2=5*
COc1ccc(-c2csc3ncnc(Nc4ccccc4)c23)cc1	.	-1%	77%	-20%	13%[59 µM]	5%	.	.	.
COC(=O)C1=C(C(=O)OC)[C@@H]2N(C)c3ccc(OC)cc3[C@@]23C[C@@H](C(=O)OC)N(C(C)=O)C3=N1	0%	.	.	.	.	.	.	.	.
Oc1ccc(/C=C/c2ccccc2F)c2cccnc12	.	.	.	.	.	?	11µM*	5.8µM*	-18%	JMJD2E MS inh=37*
CCN1C(=O)/C(=C/c2cccs2)SC1=Nc1ccc(OC)cc1	14%	-1%	-14%	2%	.	?	.	.	.
Cc1noc2c(N3CCN(C)CC3c3ccccc3)cc(-c3cccnc3)nc12 (stereo not drawn)	.	.	.	44%[176 µM]	.	.	.	.	.
CCC(=O)NC(c1cccs1)c1cc(Cl)c2cccnc2c1O (stereo not drawn)	6%	-5%	45%	-7%	-2%	-14%	13µM*	13µM*	-18%	12-hLO 8HQ R1=1µM*
COc1ccc(-n2cc(-c3ccccc3)[nH]c2=S)c(OC)c1	?	?	-1%	?	?	?	.	.	.
